The results in this text go back to PubChem BioAssay AID2845 (The Scripps Research Institute Molecular Screening Center, 2010).

SMILES strings stand for the structures. Hit rate of the full screen: of about 2,300 compounds, about 2,000 (87%) were called active. So high a share suggests a set chosen from earlier hits. Not all results are given here. A number with no mark means an inactive call. Rule as the data show it: active = activation above about 49%; inactive = the rest.

Aryl hydrocarbon receptor (Homo sapiens), sequence (P35869 whole entry, looked up): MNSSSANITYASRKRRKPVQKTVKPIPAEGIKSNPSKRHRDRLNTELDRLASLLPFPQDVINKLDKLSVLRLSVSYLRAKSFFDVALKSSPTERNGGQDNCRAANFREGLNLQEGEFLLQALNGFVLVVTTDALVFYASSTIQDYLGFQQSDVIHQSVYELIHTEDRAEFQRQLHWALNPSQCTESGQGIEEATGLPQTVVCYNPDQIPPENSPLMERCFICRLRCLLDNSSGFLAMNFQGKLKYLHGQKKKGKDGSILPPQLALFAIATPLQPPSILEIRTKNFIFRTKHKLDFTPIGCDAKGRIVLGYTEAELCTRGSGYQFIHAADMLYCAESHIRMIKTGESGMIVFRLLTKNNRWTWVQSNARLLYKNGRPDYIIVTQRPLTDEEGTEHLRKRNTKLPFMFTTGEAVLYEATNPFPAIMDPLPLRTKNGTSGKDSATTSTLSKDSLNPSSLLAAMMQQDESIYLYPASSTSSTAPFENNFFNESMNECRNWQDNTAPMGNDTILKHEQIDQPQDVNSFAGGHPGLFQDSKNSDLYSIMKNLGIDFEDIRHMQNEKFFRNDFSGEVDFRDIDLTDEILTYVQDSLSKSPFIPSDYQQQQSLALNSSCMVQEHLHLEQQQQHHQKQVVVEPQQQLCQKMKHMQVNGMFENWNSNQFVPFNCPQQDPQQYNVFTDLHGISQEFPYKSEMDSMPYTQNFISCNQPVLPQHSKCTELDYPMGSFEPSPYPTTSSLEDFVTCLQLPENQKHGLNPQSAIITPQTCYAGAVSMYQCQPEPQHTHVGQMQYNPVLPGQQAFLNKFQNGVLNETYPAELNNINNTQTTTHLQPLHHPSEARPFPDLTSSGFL

This test has as its target Aryl hydrocarbon receptor (Homo sapiens) (UniProt P35869). The test is described as follows: activators of human aryl hydrocarbon receptor reporter – cell-based, luminescence, luciferase reporter, confirmation (AID 2845).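 Also: HepG2 hepatoma cells carrying a DRE-driven firefly luciferase reporter; 0% = vehicle wells and 100% = reference agonist wells.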 Conditions: human cells, AHR-responsive luciferase reporter, at 9 µM, hits give high values. In general terms: In a reporter assay the amount or activity of a reporter protein is the signal.
As to `Brc1ccc(-c2noc(-c3ccccc3)n2)o1`, the activation was 162% (active). Consider `Cc1ccnc(NC(=O)c2ccc(Cl)c([N+](=O)[O-])c2)c1`, for which the activation was 60.8% (active). Regarding `COc1ccc2nc(Nc3nc(-c4ccncc4)cs3)sc2c1`, the activation was 101% (active). As for `COc1cc(/C=N/N=C(\N)c2nonc2N)cc(OC)c1OC`, the figure is 101% (active); as for `CCSc1ccccc1C(=O)Nc1ccc2c(c1)OCO2`, 101% (active). For `Cc1cccc(NC(=O)c2ccc3ccccc3n2)n1`, the activation was 128% (active).

In the case of `C/C(=N\NC(=O)c1cccnc1)c1ccc(-n2ccnc2)cc1`, the activation was 86.3% (active).

For `COc1ccc(Cl)cc1C(=O)Nc1ccc(N(C)C(C)=O)cc1`, the activation is 78.6% (active).

With `Brc1ccc(C2=CC(c3ccco3)n3ncnc3N2)cc1` (stereo not given), the activation is 90.4% (active). The result for `CC(C)C(=O)Nc1c(C(=O)c2ccc(F)cc2)oc2ccccc12` reads 84.4% (active); that for `CCC(=O)NC(=S)Nc1ccc(NC(=O)c2ccco2)c(Cl)c1`, 82% (active). Regarding `Cc1ccc(-c2nc(C#N)c(NCCCn3ccnc3)o2)cc1`, the activation is 107% (active). The result for `OCCNc1nc(Nc2ccc(Cl)c(Cl)c2)nc2ccccc12` reads 83.8% (active). As for `Cc1cc(O)c(C(=O)/C=C/c2c(F)c(F)c(F)c(F)c2F)c(=O)o1`, the figure is 69.7% (active); as for `Cn1c(SCC(=O)c2ccccc2)ncc(C(=O)Nc2ccc(F)cc2)c1=O`, 120% (active). Take `COc1ccc(Nc2nc(-c3ccccc3)cs2)cc1`: the activation is 91.2% (active). In the case of `O=C(Nc1ccc(-c2csc(Nc3cccc(C(F)(F)F)c3)n2)cc1)c1cccc(C(F)(F)F)c1`, the activation was 4.55%. Turning to `CSc1ccc(C#N)cc1NC(=O)c1ccc(Cl)cc1`, the activation is 86.5% (active). Take `CCc1nc(Nc2ccc3nccnc3c2)c2oc3ccccc3c2n1`: the activation was 120% (active). Regarding `O=C(CSc1ccccn1)Nc1nc2c(ccc3ccccc32)s1`, the activation is 130% (active). Turning to `CCOc1ccccc1NC(=O)c1cccnc1`, the activation is 121% (active). Consider `O=C(N/N=C/c1c[nH]c2ccccc12)c1cc2ccccc2o1`, for which the activation was 42.3%. For the compound `COc1cccc(-n2c(SCC(=O)NC3CCCCC3)nc3n[nH]c(C)c3c2=N)c1`, the activation was 83.7% (active). As for `COc1cc2ccccc2cc1C(=O)Nc1ccc(N2CCOCC2)cc1`, the figure is 118% (active).

In the case of `Clc1ccc(Nc2nc(-c3cccs3)cs2)nc1`, the activation is 141% (active).

As for `Cc1cccc(Nc2nc(-c3ccccc3)cs2)n1`, the activation is 131% (active). Turning to `Cc1cccc(NC(=O)Nc2ccc3c(c2)OCO3)n1`, the activation is 123% (active). The result for `Cn1nc(-c2ccc(Cl)cc2)c2cc(C(=O)NCc3ccco3)sc21` reads 148% (active); that for `Cc1cccc(N=Nc2c(O)[nH]c3ccc(F)cc23)c1`, 147% (active); that for `C/C(=N/NC(=S)Nc1ccccc1)c1ccc2c(c1)OCO2`, 16%. For `Cn1cc(Cl)c(C(=O)NNC(=S)Nc2cccc(Cl)c2)n1`, the activation was 75.4% (active). Turning to `c1cnc(N2CCN(c3ccc4ccccc4n3)CC2)nc1`, the activation is 96.5% (active).

Consider `C=CCNC(=O)CSc1nc2sc(C)c(C)c2c(=O)[nH]1`, for which the activation was 53% (active). Regarding `CCn1ccnc1CN(C)Cc1nc(-c2ccc3c(c2)OCO3)no1`, the activation was 79.9% (active). The result for `CCOC(=O)c1ccc2[nH]c3c(c2c1)CCCC3NC=O` (stereo not given) reads 89.1% (active); that for `COc1cc(NC(=O)c2ccc(-c3csc(C)n3)cc2)c(OC)cc1Cl`, 119% (active); that for `Cc1csc(NC(=S)Nc2cccc(Cl)c2)n1`, 98.7% (active). The result for `COc1cccc(OC)c1C(=O)Nc1ccc(N2CCCCC2)cc1` reads 80.7% (active); that for `COc1cccc(-c2nc3cc(C)ccc3o2)c1`, 47% (active). As for `CN(C)S(=O)(=O)Oc1ccccc1C(=O)Nc1ccccc1Cl`, the activation is 99.1% (active).
